Our source for the inhibition values is PubChem BioAssay AID588493 (Sanford-Burnham Center for Chemical Genomics, 2011).

For orientation: inhibition means the relative decrease from the control value, in per cent.

Structures are written as SMILES. In all, about 360,000 compounds went through this assay and about 2,100 (0.58%) were called active. The sample holds actives, similar compounds and a random draw of the others, so the mix is not that of the screen.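 The calls were made as follows: active = inhibition at 20 µM, scaled to each plate's controls, above about 33% (limit read from the data); inactive = the rest.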

Chain of 26S proteasome non-ATPase regulatory subunit 14 (Homo sapiens) (O00487 whole entry, looked up): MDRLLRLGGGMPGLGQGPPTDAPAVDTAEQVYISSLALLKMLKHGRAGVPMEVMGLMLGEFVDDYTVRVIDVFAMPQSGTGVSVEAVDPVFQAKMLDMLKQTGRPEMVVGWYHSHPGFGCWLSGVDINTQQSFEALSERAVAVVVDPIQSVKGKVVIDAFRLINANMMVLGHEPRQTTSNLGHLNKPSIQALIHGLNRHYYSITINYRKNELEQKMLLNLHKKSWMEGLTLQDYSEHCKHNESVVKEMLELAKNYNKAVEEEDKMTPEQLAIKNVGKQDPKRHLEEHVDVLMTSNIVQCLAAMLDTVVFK

The assay has as its target 26S proteasome non-ATPase regulatory subunit 14 (Homo sapiens) (UniProt O00487). Put plainly: inhibition of 26S proteasome subunit Rpn11 – biochemical, fluorescence polarization, uHTS, primary screen (AID 588493). To be noted: human 26S proteasome, Ub4-pepOG fluorescence polarization, at 20 µM, hits give high values.
For the compound `CN(C)C(=O)Oc1ccc2c(c1)O/C(=C\c1ccccc1)C2=O`, the inhibition was 5.7% (inactive). Under `O=c1[nH]c(=O)n(CCc2ccccc2)c(O)c1/C=N/N1CCOCC1` stands 5.5% (inactive). Regarding `O=c1[nH]c(=O)n(Cc2ccccc2)c(O)c1/C=N/Nc1c(F)c(F)c(F)c(F)c1F`, the inhibition is 41.6% (active). Regarding `COC(=O)C1=C(c2ccc(F)cc2OCc2ccccc2)C[C@@H]2CC[C@H]1N2C(=O)NCc1ccc(Cl)cc1`, the inhibition was 7.7% [20S core pre-blocked with epoxomicin] (inactive). For `CCN1C(=O)C(=Cc2c(C)n(CC(=O)NCC3CCCO3)c3ccccc23)C(=O)N(CC)C1=S` (stereo not given), the inhibition was 62% (active). Take `Cn1c(O)c(C(=Nc2ccc(F)cc2)c2ccccc2)c(=O)n(C)c1=O`: the inhibition was -3.9% (inactive). With `O=C(C1CC(=O)N(C2CCCC2)C1)N1CCC2(CC1)OCCO2` (stereo not given), the inhibition was 3.4% (inactive).

For `Cn1c(C(=O)N2CCC(C(=O)N3CCC4(CC3)OCCO4)CC2)cc2sccc21`, the inhibition is 3.9% (inactive). Under `Fc1cccc(F)c1CN1CCN(Cc2c(F)cccc2F)CC1` stands -4.8% (inactive).

On to `c1cc2c(c(NC3=NCCCS3)c1)CCCC2`, for which the inhibition is 3.9% (inactive). Under `Cc1cccc(N2C(=O)NC(=O)/C(=C\c3cnn(-c4ccccc4)c3)C2=O)c1` stands 119% (active). Under `O=C(N/N=C/c1c(O)n(Cc2ccccc2)c(=O)[nH]c1=O)c1ccccc1` stands -6.7% (inactive); under `COc1ccc(C2C=C(C)Oc3c2c(=O)oc2ccccc32)cc1OC` (stereo not given), 6% [20S core pre-blocked with epoxomicin] (inactive); under `COc1ccc(C2NCc3ccc4c(c3-n3cccc32)OCO4)cc1OC` (stereo not given), 7.6% (inactive).

As to `CCc1cccc2c(C#N)cn(CC(=O)N3CCOCC3)c12`, the inhibition is -6.2% (inactive).
